Test results: PubChem BioAssay (NCATS)
Inconclusive results are not listed. Activity calls are given as the source filed them. Unless noted, the call rests on the fitted dose curve.

Assays:
[1] = biological target: Alpha-galactosidase (Coffea arabica) (UniProt Q42656); experiment: Counterscreen for Glucocerebrosidase Inhibitors: qHTS Assay for Coffee Bean alpha-Galactosidase at pH 4.5 (AID 957; active means well fitted curve in the direction sought with a large enough effect; an effect the other way counts as inactive or inconclusive;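 further: plate controls were enzyme alone for no effect and no enzyme for full effect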)
Alpha-galactosidase (Coffea arabica), sequence (Q42656 whole entry, looked up): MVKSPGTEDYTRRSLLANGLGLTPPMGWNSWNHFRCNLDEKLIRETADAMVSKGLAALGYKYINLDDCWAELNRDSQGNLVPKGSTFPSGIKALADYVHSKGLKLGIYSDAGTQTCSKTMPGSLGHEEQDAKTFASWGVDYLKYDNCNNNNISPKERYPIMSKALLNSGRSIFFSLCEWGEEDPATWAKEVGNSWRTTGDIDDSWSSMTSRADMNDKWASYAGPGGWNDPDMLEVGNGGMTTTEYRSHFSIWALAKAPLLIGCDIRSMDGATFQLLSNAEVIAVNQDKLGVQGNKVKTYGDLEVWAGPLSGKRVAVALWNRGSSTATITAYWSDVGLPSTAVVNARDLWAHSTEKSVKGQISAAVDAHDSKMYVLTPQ
How it was run: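 Green coffee bean enzyme (2 nM final) was incubated with compounds (0.7 nM to 77 uM) and 4-methylumbelliferyl alpha-D-galactopyranoside (80 uM final) in 50 mM citric acid, 0.005% Tween-20, pH 4.5, 20 min at room temperature; AC50 from Hill fits.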

[2] = qHTS for differential inhibitors of proliferation of Plasmodium falciparum line 3D7 (AID 1876; active means well fitted curve in the direction sought with a large enough effect; an effect the other way counts as inactive or inconclusive; further: potency means the concentration at half of the fitted maximal effect)
[3] = Validation screen for inhibitors of Lassa infection (AID 463096); further: on the % scale 0 is the no-effect control and ±100 the full control effect
[4] = Nrf2 qHTS screen for inhibitors: Validation (AID 493153; active means well fitted inhibition curve with a large enough effect in the main read-out, with a control signal flat, not every such curve was filed as active; on activity change, negative = inhibition: % of control where 0% means no effect); details: Potency: luciferase luminescence; viability change: measured here: cytotoxicity max response
How it was run: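 A549 cells carrying an ARE-driven firefly luciferase reporter, in 5% FBS OPTI-MEM, were treated with compounds in concentration-response for 18-24 h at 37°C. Viability was read by CellTiter-Fluor fluorescence, then Nrf2 activity by luciferase luminescence.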

[5] = Inducers of the Endoplasmic Reticulum Stress Response (ERSR) in human glioma: Validation (AID 504836; active means well fitted curve in the direction sought with a large enough effect; an effect the other way counts as inactive or inconclusive; further: 0% is about no effect)
How it was run: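 Stably transfected U87-MG glioma cells carrying a GRP78-based luciferase sensor; 16 h compound incubation. Luminescence end-point read 10 min after Bright-Glo addition at room temperature.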

[6] = qHTS for Inhibitors of ATXN expression: Validation (AID 588378; active means well fitted curve in the direction sought with a large enough effect; an effect the other way counts as inactive or inconclusive; further: on the % scale 0 is the no-effect control and ±100 the full control effect; nearly all actives have a fitted effect of over 75% in size)
How it was run: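 Cells: HEK293-ATXN2-FFLuc, phenol-red free DMEM, 2 h attachment. Compound pin-transfer, 24 h, 37 degrees C, 5% CO2. CellTiter-Fluor 30 min, Ex405/Em525; Bright-Glo 5 min, luminescence 2 s exposure.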

[7] = biological target: Peroxisome proliferator-activated receptor delta (Homo sapiens) (UniProt Q03181); experiment: qHTS assay for small molecule agonists of peroxisome proliferator-activated receptor delta signaling (AID 588534);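 further: 0% = DMSO basal wells and 100% = positive control agonist at 10 µM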
Peroxisome proliferator-activated receptor delta (Homo sapiens), sequence (Q03181 whole entry, looked up): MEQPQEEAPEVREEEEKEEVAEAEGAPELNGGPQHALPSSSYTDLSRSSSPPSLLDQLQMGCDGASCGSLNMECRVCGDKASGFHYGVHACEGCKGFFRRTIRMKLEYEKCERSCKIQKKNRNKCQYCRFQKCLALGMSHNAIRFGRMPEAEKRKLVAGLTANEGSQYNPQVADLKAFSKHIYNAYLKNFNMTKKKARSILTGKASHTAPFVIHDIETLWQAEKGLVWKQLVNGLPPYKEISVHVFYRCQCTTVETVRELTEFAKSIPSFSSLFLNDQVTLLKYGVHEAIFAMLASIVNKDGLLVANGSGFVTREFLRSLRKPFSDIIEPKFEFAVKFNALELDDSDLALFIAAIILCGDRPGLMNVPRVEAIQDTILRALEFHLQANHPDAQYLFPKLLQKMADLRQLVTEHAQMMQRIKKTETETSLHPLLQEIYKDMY
How it was run: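 Cell-based beta-lactamase reporter assay run in agonist mode: cells seeded and incubated 5 hrs at 37 C, compounds added and incubated 18 hrs at 37 C. CCF4 dye fluorescence read after 2 hrs at RT; EC50 and efficacy from Hill fits.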

[8] = qHTS assay for small molecule activators of the p53 signaling pathway (AID 651743; active means well fitted activation curve with a large enough effect in the signal ratio, not every such curve was filed as active; the % refers to the signal ratio; further: potency means the concentration at half of the fitted maximal effect); details: HCT-116 p53RE-bla, beta-lactamase FRET ratio, 16 h; activation: stronger effect = higher value
How it was run: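 HCT-116 p53RE-bla, 4,000 cells/well; 5 h settle; cpd/DMSO 16 h, 37 C; LiveBLAzer B/G 2 h RT; fluorescence intensity.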

[9] = qHTS assay to identify small molecules that stimulate interleukin-8 (IL-8) secretion (AID 651758; active means well fitted activation curve with a large enough effect in the signal ratio; the % refers to the signal ratio; further: potency means the concentration at half of the fitted maximal effect)
How it was run: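 THP-1 cells (2000/well) exposed to compound 16 h at 37 C; secreted IL-8 then detected by HTRF with cryptate- and XL665-labelled anti-IL-8 antibody pair after 1-3 h at room temperature.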

[10] = biological target: Nuclear receptor ROR-gamma (Homo sapiens) (UniProt P51449); experiment: qHTS assay for small molecule antagonists of the retinoid-related orphan receptor gamma (ROR-gamma) signaling pathway (AID 651802; active means well fitted curve in the direction sought with a large enough effect; an effect the other way counts as inactive or inconclusive; further: potency means the concentration at half of the fitted maximal effect; nearly all actives have a fitted effect of over 60% in size)
Nuclear receptor ROR-gamma (Homo sapiens), sequence (P51449 whole entry, looked up): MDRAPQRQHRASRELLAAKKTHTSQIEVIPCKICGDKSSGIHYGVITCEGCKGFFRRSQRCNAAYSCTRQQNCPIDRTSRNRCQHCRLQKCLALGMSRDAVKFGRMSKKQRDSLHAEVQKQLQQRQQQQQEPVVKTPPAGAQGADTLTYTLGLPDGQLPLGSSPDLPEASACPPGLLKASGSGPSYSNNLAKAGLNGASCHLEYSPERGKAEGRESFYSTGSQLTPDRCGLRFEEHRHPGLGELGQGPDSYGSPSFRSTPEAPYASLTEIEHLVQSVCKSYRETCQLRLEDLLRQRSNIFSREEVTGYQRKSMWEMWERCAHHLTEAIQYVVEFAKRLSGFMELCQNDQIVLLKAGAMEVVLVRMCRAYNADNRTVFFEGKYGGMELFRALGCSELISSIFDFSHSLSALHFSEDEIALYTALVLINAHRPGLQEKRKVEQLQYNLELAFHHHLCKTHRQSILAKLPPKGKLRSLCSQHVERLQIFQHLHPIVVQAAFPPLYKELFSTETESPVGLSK
How it was run: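 CHO cells carrying TET-inducible ROR-gamma and an ROR response element–luciferase reporter were exposed to compound, then induced with doxycycline. After 16hr at 37C, luminescence was read; lower signal indicates antagonism.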

[11] = biological target: Arylsulfatase A (Homo sapiens) (UniProt P15289); experiment: qHTS screen for enhancers of Arylsulfatase A (ASA1): LOPAC Validation Assay (AID 720538; active means well fitted curve in the direction sought with a large enough effect; an effect the other way counts as inactive or inconclusive; further: 0% is about no effect)
Arylsulfatase A (Homo sapiens), sequence (P15289 whole entry, looked up): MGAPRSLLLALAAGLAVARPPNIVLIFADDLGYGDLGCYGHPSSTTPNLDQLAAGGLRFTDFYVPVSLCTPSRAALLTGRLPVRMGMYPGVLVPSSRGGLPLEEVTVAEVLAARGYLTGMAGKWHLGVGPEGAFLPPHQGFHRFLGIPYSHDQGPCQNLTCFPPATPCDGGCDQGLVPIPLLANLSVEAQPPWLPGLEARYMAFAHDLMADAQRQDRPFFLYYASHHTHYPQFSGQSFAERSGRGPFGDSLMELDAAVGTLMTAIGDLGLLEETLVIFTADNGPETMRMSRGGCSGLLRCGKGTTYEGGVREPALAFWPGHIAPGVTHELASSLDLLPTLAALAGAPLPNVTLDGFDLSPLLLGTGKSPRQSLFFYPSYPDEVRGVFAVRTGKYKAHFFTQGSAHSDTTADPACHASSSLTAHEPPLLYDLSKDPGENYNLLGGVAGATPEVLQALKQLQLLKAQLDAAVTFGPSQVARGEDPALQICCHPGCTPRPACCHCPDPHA
How it was run: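 Read-out: fluorescence at Ex=525/Em=598 nm after 1N NaOH final stop. Patient fibroblasts carrying ASA-I179S had 48h compound exposure, then 14h room-temperature pNCS hydrolysis (0.5mM final) in lysis buffer. Signal increase = enhanced activity.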

[12] = qHTS for Inhibitors of the Functional Ribonucleoprotein Complex (vRNP) of Lassa (LASV) Arenavirus: Viability assay - alamar blue signal for LASV Primary Screen (AID 1347083; calls by dose curve; tested in HEK293 reporter line; further: nearly all actives have a fitted effect of over 80% in size; further: potency means the concentration at half of the fitted maximal effect)
[13] = qHTS for Inhibitors of the Functional Ribonucleoprotein Complex (vRNP) of Lymphocytic Choriomeningitis Arenaviruses (LCMV): Viability assay - alamar blue signal for LCMV Primary Screen (AID 1347085; calls by dose curve; tested in HEK293 reporter line; further: nearly all actives have a fitted effect of over 80% in size; further: potency means the concentration at half of the fitted maximal effect)
[14] = Primary qHTS for inhibitors of SARS-S pseudo-typed particle cell entry (AID 1479145); further: on the % scale 0 is the no-effect control and ±100 the full control effect; nearly all actives have a fitted effect of over 45% in size
[15] = Primary qHTS for Huh7 cytotoxicity: counterscreen for inhibitors of MERS-S pseudotyped particle cell entry (AID 1479147); details: outcome: dose series up to 57.1 µM unless noted
[16] = Primary qHTS for inhibitors of MERS-S pseudo-typed particle cell entry (AID 1479149); further: nearly all actives have a fitted effect of over 60% in size; on activity change, negative = inhibition: on the % scale 0 is the no-effect control and ±100 the full control effect
[17] = Primary qHTS for Vero E6 cytotoxicity: counterscreen for inhibitors of SARS-S pseudo-typed particle cell entry (AID 1479150); details: outcome: dose series up to 57.1 µM unless noted
[18] = Cytotoxicity counterscreen for inhibitors of SARS-CoV-2 cell entry (AID 1645845); further: nearly all actives have a fitted effect of over 50% in size
How it was run: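 HEK293-ACE2 cells (Expi293F stably expressing human ACE2) seeded overnight, then compound for 1 h plus 48 h at 37C. Viability as ATP content by luminescence; normalized to wells with cells and media-only wells.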

[19] = Primary qHTS to identify inhibitors of SARS-CoV-2 cell entry (AID 1645846); details: activity change, negative = inhibition: at 57.1 µM (top of the series) unless noted; further: nearly all actives have a fitted effect of over 45% in size
How it was run: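 HEK293-ACE2 (Expi293F, stable hACE2), 1500 cells/well, o/n 37C; cpd 23 nL pin, 1 h; MLV-PP w/ SARS-CoV-2-S (Wuhan-Hu-1, Δ19 C-term); 48 h 37C; Bright-Glo luminescence; normalized vs S-PP and bald PP.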

[20] = Confirmatory qHTS to identify inhibitors of SARS-CoV-2 cell entry (AID 1645844); further: potency means the concentration at half of the fitted maximal effect; nearly all actives have a fitted effect of over 45% in size
How it was run: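 HEK293-ACE2 cells were pretreated 1 h with compound, then infected with MLV-based pseudoparticles bearing C-terminally truncated Wuhan-Hu-1 spike for 48 h at 37C; luciferase luminescence normalized to spike PP and bald PP wells.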

[21] = VSVG counterscreen qHTS to identify inhibitors of SARS-CoV-2 cell entry (AID 1645847); further: potency means the concentration at half of the fitted maximal effect; nearly all actives have a fitted effect of over 65% in size
How it was run: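 Expi293F/hACE2 cells, overnight plating; cpd 1 h, 37C/5% CO2; + VSV-G PP (MLV pseudotyping), 48 h; supernatant removed, Bright-Glo luciferase read. Norm: VSV-G PP and bald PP wells.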

[22] = biological target: Bile acid receptor (Homo sapiens) (UniProt Q96RI1); experiment: qHTS assay for small molecule agonists of farnesoid X receptor signaling (AID 588527); details: HEK293T FXR-UAS-bla, beta-lactamase ratio, 16 h; activation: stronger effect = higher value;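 further: 0% = vehicle basal and 100% = reference agonist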
Bile acid receptor (Homo sapiens), sequence (Q96RI1 whole entry, looked up): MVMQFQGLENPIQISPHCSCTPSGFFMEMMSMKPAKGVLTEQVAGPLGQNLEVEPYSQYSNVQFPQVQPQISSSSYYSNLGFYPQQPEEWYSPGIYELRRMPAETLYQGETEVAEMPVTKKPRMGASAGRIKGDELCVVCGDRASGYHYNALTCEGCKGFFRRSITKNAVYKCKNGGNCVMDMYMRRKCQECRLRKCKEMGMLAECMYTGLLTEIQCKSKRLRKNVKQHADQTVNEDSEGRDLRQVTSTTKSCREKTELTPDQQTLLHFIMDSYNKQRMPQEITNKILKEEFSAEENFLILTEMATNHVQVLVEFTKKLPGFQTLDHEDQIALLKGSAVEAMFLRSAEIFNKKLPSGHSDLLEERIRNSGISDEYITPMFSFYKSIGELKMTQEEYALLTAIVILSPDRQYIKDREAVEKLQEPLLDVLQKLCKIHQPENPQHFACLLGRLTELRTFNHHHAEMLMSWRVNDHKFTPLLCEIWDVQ
How it was run: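 FXR-UAS-bla HEK293T, 10% dialyzed FBS; cpds up to 92 uM titration, 16 h 37 C; CCF4 dye 2 h RT; fluorescence. Normalized to chenodeoxycholic acid 100 uM (100%) and DMSO (0%); Hill fit gives EC50, efficacy.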

NC(=O)c1ncn([C@@H]2O[C@H](CO)[C@@H](O)[C@H]2O)n1
inactive: outcome [1] | Potency [3] | Potency [4] | outcome [5] | Potency [6] | Potency [7] | Potency [11] | Potency [12] | Potency [13] | Potency [14] | outcome [15] | Potency [16] | outcome [17] | Potency [18]
-11.7%: activity change, negative = inhibition [19]
7.17%: viability change [4]
active: Potency [2] 8.91 µM | Potency [8] 31.6 µM | Potency [9] 66.8 µM | Potency [10] 18.8 µM

COc1cc([C@@H]2c3cc4c(cc3[C@@H](O[C@@H]3O[C@@H]5CO[C@@H](C)O[C@@H]5[C@H](O)[C@@H]3O)[C@H]3COC(=O)[C@H]23)OCO4)cc(OC)c1O
active: Potency [12] 2.17 µM | Potency [13] 2.17 µM | Potency [20] 0.541 µM | Potency [21] 0.383 µM
inactive: outcome [15] | outcome [17]

COc1ccc(-c2nc(N3CCOCC3)c3sc(CN(C)c4ncc(C(=O)NO)cn4)cc3n2)cn1
inactive: Potency [19]
active: Potency [12] 0.193 µM | Potency [13] 0.122 µM

CCN1CCCC1=O
inactive: Potency [12] | Potency [13] | Potency [14] | outcome [15] | Potency [16] | outcome [17] | Potency [18] | Potency [19]

CN(C)c1ccc(C(=O)NCCCCCCC(=O)NO)cc1
inactive: Potency [19]
active: Potency [12] 4.85 µM | Potency [13] 1.53 µM

C[C@@]1(C(=O)Nc2ccc(F)nc2)CCCN1c1nc(Nc2cc(C3CC3)[nH]n2)c2cccn2n1
active: Potency [12] 6.11 µM | Potency [13] 1.37 µM | Potency [20] 0.171 µM | Potency [21] 2.71 µM
inactive: Potency [18]

CC(C=CC1=C(C)CCCC1(C)C)=CC=CC(C)=CC(=O)Nc1ccc(O)cc1
inactive: activation [22] 2.75% | Potency [7]
active: Potency [12] 44.4 µM | Potency [13] 44.4 µM

CC(C)Oc1ccc(C(=O)N[C@H](CNC(=O)CN(C)C)Cc2ccc(-c3cn4cccc([C@H](C)O)c4n3)cc2)cc1Cl
active: Potency [12] 1.93 µM | Potency [13] 0.968 µM
inactive: Potency [18]

O=C(c1ccc(OCCCc2cnc[nH]2)cc1)C1CC1
inactive: outcome [5] | Potency [12] | Potency [13]
